Data: paper PMC7862700, “An all-to-all approach to the identification of sequence-specific readers for epigenetic DNA modifications on cytosine”

How the values were obtained:
Assay in all cases: DAPPL (digital affinity profiling via proximity ligation, sequencing); 10 mM Tris-HCl pH 7.5, 50 mM NaCl, 1 mM DTT, 4% glycerol, room temperature, 30 min; GST-TFs on glutathione beads, 16-mer random dsDNA library, 0.1% formaldehyde crosslink after washing; high values mean tight binding
Details in all cases: protein: recombinant; tags: N-terminal GST; dsDNA, one strand shown
[1] = target: T1, FLI1 (Homo sapiens, UniProt Q01543 1-452)
T1 sequence: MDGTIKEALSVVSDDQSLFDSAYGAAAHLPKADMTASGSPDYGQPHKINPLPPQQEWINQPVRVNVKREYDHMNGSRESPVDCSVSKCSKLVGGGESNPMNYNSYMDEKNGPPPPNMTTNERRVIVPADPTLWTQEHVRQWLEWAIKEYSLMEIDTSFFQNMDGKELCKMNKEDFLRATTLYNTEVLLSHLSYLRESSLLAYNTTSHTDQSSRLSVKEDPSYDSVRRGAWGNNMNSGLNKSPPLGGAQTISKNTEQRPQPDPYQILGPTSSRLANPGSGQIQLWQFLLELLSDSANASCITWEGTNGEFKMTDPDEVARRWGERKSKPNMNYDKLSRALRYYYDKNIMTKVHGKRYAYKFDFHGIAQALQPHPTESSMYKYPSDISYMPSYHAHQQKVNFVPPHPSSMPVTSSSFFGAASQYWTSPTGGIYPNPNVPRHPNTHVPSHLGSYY
In short: (§1)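 Human transcription factors carrying a GST fusion were produced in yeast, bound to glutathione beads, tagged with DNA barcodes and pooled together with a tag-only sample. Each pool was held with 200 nmole of a random double-stranded 16-mer DNA library in Tris/NaCl/DTT/glycerol buffer for 30 min at room temperature, then washed, crosslinked in 0.1% formaldehyde, proximity-ligated with BsaI/T4 ligase (1 h, 37 °C), PCR-amplified and sequenced on an Illumina NextSeq500. Binding signal is the read frequency of each hexamer for a given factor divided by its frequency in the tag-only sample.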

[2] = target: T2, ELK1 (Homo sapiens, UniProt P19419 1-428)
T2 sequence: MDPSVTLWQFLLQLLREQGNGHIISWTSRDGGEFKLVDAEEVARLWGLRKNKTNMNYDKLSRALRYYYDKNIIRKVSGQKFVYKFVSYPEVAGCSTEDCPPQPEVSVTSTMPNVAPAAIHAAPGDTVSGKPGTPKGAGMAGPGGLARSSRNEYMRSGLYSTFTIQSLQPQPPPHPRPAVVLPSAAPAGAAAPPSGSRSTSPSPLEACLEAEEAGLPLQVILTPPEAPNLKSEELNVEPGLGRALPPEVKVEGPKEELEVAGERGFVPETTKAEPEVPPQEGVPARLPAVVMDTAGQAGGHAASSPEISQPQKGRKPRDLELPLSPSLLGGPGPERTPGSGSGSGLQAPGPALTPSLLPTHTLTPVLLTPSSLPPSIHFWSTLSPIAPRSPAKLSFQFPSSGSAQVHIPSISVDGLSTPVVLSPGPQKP
In short: as §1

[3] = target: T3, GABPA (Homo sapiens, UniProt Q06546 1-454)
T3 sequence: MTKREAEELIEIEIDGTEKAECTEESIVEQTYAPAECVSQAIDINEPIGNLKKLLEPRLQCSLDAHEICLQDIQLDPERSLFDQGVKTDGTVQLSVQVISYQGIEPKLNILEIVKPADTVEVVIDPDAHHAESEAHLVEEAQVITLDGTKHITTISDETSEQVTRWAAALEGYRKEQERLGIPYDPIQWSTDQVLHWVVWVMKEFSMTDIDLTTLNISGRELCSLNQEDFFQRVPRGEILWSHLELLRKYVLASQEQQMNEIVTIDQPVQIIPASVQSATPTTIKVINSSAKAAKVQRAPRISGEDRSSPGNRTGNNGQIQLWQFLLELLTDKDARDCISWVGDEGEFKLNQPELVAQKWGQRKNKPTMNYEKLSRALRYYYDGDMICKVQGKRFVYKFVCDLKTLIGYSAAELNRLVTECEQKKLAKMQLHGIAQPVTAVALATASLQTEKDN
In short: as §1

[4] = target: T4, ERG (Homo sapiens, UniProt P11308 1-479)
T4 sequence: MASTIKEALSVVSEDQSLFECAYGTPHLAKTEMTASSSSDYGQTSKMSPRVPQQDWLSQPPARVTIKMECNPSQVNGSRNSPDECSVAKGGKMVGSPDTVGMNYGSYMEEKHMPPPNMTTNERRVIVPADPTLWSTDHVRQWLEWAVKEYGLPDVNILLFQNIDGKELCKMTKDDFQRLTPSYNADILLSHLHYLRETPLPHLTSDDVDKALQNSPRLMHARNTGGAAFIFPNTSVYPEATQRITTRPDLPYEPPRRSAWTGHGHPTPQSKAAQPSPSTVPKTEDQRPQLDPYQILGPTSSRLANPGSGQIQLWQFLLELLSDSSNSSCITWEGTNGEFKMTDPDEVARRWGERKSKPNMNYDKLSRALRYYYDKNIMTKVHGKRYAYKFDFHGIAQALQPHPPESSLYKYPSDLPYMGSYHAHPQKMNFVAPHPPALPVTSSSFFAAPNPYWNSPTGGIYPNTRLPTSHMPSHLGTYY
In short: as §1

[5] = target: ELF1 (Homo sapiens, UniProt P32519 1-619)
ELF1, sequence (P32519 whole entry): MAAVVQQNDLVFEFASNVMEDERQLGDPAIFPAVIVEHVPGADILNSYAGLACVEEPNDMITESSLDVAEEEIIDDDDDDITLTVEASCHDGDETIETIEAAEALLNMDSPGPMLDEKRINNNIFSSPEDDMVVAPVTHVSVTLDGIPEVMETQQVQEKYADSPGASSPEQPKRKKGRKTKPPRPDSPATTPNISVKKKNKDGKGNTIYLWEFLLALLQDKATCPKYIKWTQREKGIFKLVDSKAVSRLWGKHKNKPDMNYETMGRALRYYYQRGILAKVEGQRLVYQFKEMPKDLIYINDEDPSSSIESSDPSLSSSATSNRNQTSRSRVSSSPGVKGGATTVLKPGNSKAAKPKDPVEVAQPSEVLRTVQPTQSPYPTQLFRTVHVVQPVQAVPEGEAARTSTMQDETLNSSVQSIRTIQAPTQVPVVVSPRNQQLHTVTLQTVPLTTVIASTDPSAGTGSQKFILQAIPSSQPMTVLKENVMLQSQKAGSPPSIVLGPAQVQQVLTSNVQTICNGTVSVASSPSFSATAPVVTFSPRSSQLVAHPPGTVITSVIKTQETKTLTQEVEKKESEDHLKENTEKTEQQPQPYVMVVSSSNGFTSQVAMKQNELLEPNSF
In short: as §1

[6] = target: T5, EHF (Homo sapiens, UniProt Q9NZC4 1-300)
T5 sequence: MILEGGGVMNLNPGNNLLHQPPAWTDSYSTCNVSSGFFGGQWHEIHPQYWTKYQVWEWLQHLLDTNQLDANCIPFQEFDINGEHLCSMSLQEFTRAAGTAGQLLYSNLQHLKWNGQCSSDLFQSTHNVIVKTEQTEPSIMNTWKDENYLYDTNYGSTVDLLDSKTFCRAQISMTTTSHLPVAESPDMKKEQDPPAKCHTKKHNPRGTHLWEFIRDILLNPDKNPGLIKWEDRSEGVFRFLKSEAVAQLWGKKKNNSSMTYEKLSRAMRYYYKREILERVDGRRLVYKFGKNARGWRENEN
In short: as §1

[7] = target: SPI1 (Homo sapiens, UniProt P17947 1-270)
In short: as §1

[8] = target: SPIB (Homo sapiens, UniProt Q01892 1-262)
SPIB, sequence (Q01892 whole entry): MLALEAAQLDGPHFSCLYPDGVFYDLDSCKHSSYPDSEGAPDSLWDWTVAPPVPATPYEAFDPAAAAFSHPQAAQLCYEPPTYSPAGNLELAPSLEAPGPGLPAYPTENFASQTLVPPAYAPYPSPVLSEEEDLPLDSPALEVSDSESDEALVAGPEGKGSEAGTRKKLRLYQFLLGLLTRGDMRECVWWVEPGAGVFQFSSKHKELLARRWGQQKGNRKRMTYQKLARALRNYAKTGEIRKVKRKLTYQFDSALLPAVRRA
In short: as §1

[9] = target: T6, ELK3 (Homo sapiens, UniProt P41970 1-407)
T6 sequence: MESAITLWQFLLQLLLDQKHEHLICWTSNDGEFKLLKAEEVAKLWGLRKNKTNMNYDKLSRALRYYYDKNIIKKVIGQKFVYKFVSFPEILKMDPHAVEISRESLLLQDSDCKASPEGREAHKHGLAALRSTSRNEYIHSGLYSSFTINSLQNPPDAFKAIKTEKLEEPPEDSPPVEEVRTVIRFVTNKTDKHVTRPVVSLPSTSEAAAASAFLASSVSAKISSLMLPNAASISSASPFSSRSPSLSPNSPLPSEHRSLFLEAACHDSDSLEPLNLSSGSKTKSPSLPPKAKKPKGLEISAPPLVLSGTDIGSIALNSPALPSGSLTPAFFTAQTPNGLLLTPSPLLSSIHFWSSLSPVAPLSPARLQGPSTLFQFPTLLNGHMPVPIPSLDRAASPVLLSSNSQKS
In short: as §1

[10] = target: T7, FEV (Homo sapiens, UniProt Q99581 1-238)
T7 sequence: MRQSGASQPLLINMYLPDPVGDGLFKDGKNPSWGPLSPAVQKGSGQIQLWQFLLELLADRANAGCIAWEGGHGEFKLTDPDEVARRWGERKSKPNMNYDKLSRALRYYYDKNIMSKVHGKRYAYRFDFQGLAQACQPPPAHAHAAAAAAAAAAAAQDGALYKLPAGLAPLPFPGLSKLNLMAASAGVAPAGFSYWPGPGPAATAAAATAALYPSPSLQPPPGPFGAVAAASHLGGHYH
In short: as §1

[11] = target: ETV5 (Homo sapiens, UniProt P41161 1-510)
ETV5, sequence (P41161 whole entry): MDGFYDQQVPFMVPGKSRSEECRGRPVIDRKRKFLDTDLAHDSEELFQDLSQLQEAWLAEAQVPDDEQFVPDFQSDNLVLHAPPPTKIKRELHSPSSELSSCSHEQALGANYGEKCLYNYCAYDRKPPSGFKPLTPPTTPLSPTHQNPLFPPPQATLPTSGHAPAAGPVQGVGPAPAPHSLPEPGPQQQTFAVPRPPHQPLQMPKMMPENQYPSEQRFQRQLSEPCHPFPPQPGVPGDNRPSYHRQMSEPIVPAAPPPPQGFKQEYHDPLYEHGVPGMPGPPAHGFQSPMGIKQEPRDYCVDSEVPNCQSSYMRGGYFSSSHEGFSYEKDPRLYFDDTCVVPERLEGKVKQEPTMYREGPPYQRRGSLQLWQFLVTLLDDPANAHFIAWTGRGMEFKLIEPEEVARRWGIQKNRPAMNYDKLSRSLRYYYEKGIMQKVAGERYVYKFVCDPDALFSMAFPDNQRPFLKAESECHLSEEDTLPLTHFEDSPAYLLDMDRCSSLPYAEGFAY
In short: as §1

[12] = target: T8, SPIC (Homo sapiens, UniProt Q8N5J4 1-248)
T8 sequence: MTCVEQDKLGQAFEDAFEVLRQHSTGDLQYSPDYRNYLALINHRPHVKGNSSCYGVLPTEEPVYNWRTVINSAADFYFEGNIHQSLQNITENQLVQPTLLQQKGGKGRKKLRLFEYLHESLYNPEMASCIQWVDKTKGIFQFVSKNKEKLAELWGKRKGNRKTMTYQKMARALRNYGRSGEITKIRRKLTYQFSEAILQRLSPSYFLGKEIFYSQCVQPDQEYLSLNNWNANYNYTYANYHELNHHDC
In short: as §1

[13] = target: ELF4 (Homo sapiens, UniProt Q99607 1-663)
ELF4, sequence (Q99607 whole entry): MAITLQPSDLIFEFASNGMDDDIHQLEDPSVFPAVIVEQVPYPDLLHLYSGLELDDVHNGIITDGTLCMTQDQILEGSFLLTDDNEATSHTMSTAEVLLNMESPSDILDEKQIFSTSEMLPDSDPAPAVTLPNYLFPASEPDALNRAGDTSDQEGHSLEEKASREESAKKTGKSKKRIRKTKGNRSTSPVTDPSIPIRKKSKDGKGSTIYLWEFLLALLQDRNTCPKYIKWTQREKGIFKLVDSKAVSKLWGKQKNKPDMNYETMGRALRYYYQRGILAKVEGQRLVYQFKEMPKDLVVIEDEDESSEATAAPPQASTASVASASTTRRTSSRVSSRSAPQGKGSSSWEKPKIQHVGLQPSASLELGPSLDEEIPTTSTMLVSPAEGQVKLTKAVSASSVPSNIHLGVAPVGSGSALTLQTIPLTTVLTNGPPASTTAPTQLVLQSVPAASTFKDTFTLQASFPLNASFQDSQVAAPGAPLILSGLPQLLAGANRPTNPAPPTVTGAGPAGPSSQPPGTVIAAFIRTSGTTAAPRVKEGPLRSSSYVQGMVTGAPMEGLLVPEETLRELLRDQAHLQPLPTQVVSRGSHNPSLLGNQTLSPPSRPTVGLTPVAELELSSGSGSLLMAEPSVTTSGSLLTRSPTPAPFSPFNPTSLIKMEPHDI
In short: as §1

[14] = target: T9, ERF (Homo sapiens, UniProt P50548 1-548)
T9 sequence: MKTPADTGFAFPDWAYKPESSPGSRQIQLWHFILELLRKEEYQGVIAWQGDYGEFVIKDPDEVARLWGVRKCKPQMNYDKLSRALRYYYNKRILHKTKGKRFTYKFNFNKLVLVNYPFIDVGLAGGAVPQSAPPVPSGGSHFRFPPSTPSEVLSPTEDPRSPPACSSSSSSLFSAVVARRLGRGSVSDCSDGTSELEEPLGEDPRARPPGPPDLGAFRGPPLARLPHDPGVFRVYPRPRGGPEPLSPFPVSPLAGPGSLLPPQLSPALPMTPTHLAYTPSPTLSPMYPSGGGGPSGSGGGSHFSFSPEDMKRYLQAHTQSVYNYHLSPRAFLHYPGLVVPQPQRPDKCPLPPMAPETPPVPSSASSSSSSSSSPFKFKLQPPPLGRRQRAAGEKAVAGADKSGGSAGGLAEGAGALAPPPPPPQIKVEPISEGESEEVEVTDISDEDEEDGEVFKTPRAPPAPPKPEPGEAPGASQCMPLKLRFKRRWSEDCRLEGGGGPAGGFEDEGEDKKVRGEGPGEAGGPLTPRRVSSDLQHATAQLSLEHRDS
In short: as §1

[15] = target: T10, ETV3L (Homo sapiens, UniProt Q6ZN32 1-361)
T10 sequence: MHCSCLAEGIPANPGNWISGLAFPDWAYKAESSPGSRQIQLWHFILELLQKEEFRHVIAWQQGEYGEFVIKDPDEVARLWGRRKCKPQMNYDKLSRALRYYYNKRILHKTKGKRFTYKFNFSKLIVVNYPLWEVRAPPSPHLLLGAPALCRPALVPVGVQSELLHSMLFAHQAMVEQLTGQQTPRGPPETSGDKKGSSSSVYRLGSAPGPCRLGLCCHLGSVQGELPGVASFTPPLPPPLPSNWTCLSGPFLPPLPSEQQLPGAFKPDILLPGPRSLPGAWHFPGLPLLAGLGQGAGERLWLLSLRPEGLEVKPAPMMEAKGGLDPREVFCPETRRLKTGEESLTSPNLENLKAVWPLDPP
In short: as §1

[16] = target: T11, ETS2 (Homo sapiens, UniProt P15036 1-469)
T11 sequence: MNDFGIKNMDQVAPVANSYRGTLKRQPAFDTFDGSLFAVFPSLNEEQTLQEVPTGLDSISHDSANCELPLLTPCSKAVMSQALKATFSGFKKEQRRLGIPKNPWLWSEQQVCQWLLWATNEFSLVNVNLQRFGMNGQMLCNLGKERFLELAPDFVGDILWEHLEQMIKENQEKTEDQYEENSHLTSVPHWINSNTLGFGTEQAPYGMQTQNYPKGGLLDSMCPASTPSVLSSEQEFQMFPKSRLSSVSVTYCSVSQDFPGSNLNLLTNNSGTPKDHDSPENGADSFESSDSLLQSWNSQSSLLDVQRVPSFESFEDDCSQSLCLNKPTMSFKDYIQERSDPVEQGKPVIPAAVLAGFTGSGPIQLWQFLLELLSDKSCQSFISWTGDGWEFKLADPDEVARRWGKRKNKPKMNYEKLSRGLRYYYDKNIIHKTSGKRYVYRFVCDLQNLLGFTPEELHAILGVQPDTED
In short: as §1

[17] = target: T12, SPDEF (Homo sapiens, UniProt O95238 1-335)
T12 sequence: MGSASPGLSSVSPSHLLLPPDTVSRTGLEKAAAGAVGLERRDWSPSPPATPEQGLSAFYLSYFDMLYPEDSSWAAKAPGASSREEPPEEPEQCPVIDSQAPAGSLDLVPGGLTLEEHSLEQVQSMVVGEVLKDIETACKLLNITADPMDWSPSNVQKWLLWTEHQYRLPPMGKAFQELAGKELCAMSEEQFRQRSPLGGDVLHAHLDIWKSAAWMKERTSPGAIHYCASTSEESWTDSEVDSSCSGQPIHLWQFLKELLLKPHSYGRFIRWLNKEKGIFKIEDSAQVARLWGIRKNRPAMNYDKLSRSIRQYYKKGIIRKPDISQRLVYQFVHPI
In short: as §1

[18] = target: T13, ETV3 (Homo sapiens, UniProt P41162-2 1-143)
T13 sequence: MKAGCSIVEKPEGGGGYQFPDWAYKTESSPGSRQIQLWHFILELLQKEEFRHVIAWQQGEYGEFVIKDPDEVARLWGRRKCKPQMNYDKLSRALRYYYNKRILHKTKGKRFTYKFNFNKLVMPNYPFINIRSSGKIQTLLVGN
In short: as §1

[19] = target: ETV6 (Homo sapiens, UniProt P41212 1-452)
ETV6, sequence (P41212 whole entry): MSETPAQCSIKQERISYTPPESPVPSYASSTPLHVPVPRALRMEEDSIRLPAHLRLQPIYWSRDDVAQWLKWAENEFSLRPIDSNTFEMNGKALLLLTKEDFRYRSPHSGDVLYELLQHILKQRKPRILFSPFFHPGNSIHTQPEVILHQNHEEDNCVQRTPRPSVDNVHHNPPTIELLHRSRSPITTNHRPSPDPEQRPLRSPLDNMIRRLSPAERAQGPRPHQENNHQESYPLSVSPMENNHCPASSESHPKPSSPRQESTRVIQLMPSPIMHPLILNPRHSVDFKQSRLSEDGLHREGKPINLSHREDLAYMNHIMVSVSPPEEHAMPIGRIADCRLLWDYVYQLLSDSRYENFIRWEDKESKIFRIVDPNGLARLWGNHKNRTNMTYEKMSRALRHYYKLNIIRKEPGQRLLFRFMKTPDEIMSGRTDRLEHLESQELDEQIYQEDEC
In short: as §1

TGCCAA was tested, and the binding signal [1] was 1.07 fold enrichment (6-mer frequency, TF over GST control), the binding signal [2] was 1.11 fold enrichment (6-mer frequency, TF over GST control) and the binding signal [3] was 1.06 fold enrichment (6-mer frequency, TF over GST control). The binding signal [4] was 1.06 fold enrichment (6-mer frequency, TF over GST control), the binding signal [5] was 1.18 fold enrichment (6-mer frequency, TF over GST control) and the binding signal [6] was 1.09 fold enrichment (6-mer frequency, TF over GST control). For the same sequence, the binding signal [7] was 1.12 fold enrichment (6-mer frequency, TF over GST control), the binding signal [8] was 1.11 fold enrichment (6-mer frequency, TF over GST control) and the binding signal [9] was 1.05 fold enrichment (6-mer frequency, TF over GST control). For the same sequence, the binding signal [10] was 1.12 fold enrichment (6-mer frequency, TF over GST control), the binding signal [11] was 1.08 fold enrichment (6-mer frequency, TF over GST control) and the binding signal [12] was 1.08 fold enrichment (6-mer frequency, TF over GST control). For the same sequence, the binding signal [13] was 1.12 fold enrichment (6-mer frequency, TF over GST control), the binding signal [14] was 1.15 fold enrichment (6-mer frequency, TF over GST control) and the binding signal [15] was 1.21 fold enrichment (6-mer frequency, TF over GST control). The binding signal [16] was 1.12 fold enrichment (6-mer frequency, TF over GST control), the binding signal [17] was 1.08 fold enrichment (6-mer frequency, TF over GST control) and the binding signal [18] was 1.13 fold enrichment (6-mer frequency, TF over GST control). For the same sequence, the binding signal [19] was 1.08 fold enrichment (6-mer frequency, TF over GST control).
